# Screening data deposited in PubChem BioAssay by several laboratories.
# WT yeast gro inh: growth inhibition of WT strain, primary screen, mitochondrial fusion inhibitor project, WT and mutant strains, chemical genetic. mitochondrial fusion phenotypic screen. inhibition, % at 10 µM. 190,000 tested, 2.1% active; in the data active = inhibition above about 58%; tested in S. cerevisiae
# CHOP inhibitor: inhibitors of CHOP promoter induction, primary screen, cell-based, unfolded protein response, luciferase reporter; CHO-K1 CHOP-promoter luciferase, tunicamycin-induced, 15-18 h; inhibition, % at 10 µM; 220,000 tested, 3.8% active; AID 2732, 2010;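 active = compounds that reduced the stress-induced luciferase reporter signal by more than about 70% of percent inhibition, limit read from the data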;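 also: 0% = tunicamycin plus vehicle and 100% = wells without tunicamycin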
# Lmaj promast: Leishmania major promastigote growth inhibition, primary screen | Leishmania major promastigotes, resazurin fluorescence viability | inhibition, % at 10 µM | 200,000 tested, 9% active | AID 1063, 2008; in the data active = inhibition above about 50%;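 also: promastigotes grown with compound for 44 hours at 28 °C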
# RAM inhibit: inhibitors of the yeast RAM network, primary screen, dse1pr::URA3 reporter, 5-FOA selection; S. cerevisiae dse1pr::URA3 reporter, 5-FOA growth OD615, 2 d; analog-sensitive cbk1-as2 kinase mutant strain; AID 868, 2007; inhibition, % at 50 µM; 190,000 tested, 1.8% active;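 active = inhibition above a set limit, 3 SD over mean compound inhibition, cut at about 8.4% in these data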;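 also: 0% = DMSO-only wells with no growth and 100% = 10 µM 1-NA-PP1 full growth; inhibition rescues growth on 5-FOA so higher OD means more RAM inhibition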
# An asterisk follows results filed as active; / = not tested or not shown. Shown are actives, neighbours in structure and some others; about 13% of the full set was active somewhere.
SMILES,WT yeast gro inh,CHOP inhibitor,Lmaj promast,RAM inhibit
C#CCn1cc(/C=N/NC(=O)COc2cccc3cccnc23)c2ccccc21,8,103*,58*,2
Cc1cc2nc3c(nc2cc1C)C(O)=C3O,/,-18,/,/
CC[n+]1c(C)cc(C)n1-c1ccccc1,-8,11,-8,4
O=[N+]([O-])c1ccccc1N(CC1CO1)S(=O)(=O)c1ccccc1 (stereo not given),14,-7,-2,3
COc1ccc2nc(N3C(=O)CC(Cc4ccc(C)cc4)C3=O)sc2c1 (stereo not given),32,51,76*,3
COc1ccc(C2CC(c3c(-c4ccccc4)c4cc(Cl)ccc4[nH]c3=O)=NN2C(=O)CCC(=O)O)cc1 (stereo not given),-21,48,-7,9.1*
CC(C(=O)OCC(=O)c1cccc([N+](=O)[O-])c1)N1C(=O)C2C3CCC(C3)C2C1=O (stereo not given),3,12,10,3
Cc1ccc2c(c1)c1c3n2CCCN(Cc2ccccc2)C3CCC1 (stereo not given),81*,54,25,1
O=C(NCC1CCCO1)C(c1cccs1)N(Cc1ccccc1Cl)C(=O)c1ccc(-c2ccccc2)[nH]1 (stereo not given),20,35,100*,4
Cc1cccc(COc2ncnc3nc[nH]c23)c1,-14,8,-1,-1
COC(=O)CSc1nnc(NC(=O)/C=C\c2ccc3c(c2)OCO3)s1,-14,36,100*,5
CC(C)COC(=O)NCC12C=CC(O1)C1C(=O)N(c3ccc(Cl)cc3)C(=O)C12 (stereo not given),-6,5,-9,0
CN(C)c1ccc(/C=N\Nc2nc(-c3ccccc3)cc(=O)[nH]2)cc1,4,89*,2,2
Cn1nnc(NC(=S)NC(=O)c2ccc(-c3ccc(Br)cc3)o2)n1,59*,-6,-1,1
COc1cccc(NC(=S)N(CCCN2CCC(C)CC2)Cc2cccs2)c1,4,11,68*,1
NC(=O)C1CCN(C2CC(=O)N(Cc3ccc(N4CCCC4=O)cc3)C2=O)CC1 (stereo not given),-6,10,-4,0
COc1cccc(NC(=O)c2ccc(S(=O)(=O)N3CCCCC3)cc2)c1,-12,8,4,1
CSc1ccc(C2C(C#N)=C(N)Oc3c2ccc(=O)c2c(C)oc(C)c32)cc1 (stereo not given),7,83*,41,1
CCN(CC)c1ccc2cc(C(C)=O)c(=O)oc2c1,-2,-16,11,-1
CCOCCn1c(=NC(=O)c2cc3ccccc3oc2=O)sc2cc(S(N)(=O)=O)ccc21,-13,4,-3,8.9*
O=S(=O)(c1ccc(Cl)c(C(F)(F)F)c1)N1CCN(c2ccccn2)CC1,22,72*,-6,2
CCOc1ccccc1NC(=O)C(NCC1CCCCC1)c1ccccc1 (stereo not given),74*,39,27,-1
O=C(CSc1nncn1-c1ccccc1)Nc1cccc(S(=O)(=O)N2CCCCC2)c1,11,34,63*,5
O=C(CSc1cccc[n+]1[O-])Nc1ccc(C(F)(F)F)cc1[N+](=O)[O-],-1,-1,-4,-1
CC(=O)CSc1nnc(C(F)(F)F)n1C,/,-25,/,/
SMILES,WT yeast gro inh,CHOP inhibitor,Lmaj promast,RAM inhibit
COC(=O)c1ccc(NC(=O)C(=O)N2CCN(C(=S)Nc3ccc(OC)cc3)CC2)cc1,3,35,31,4
COCCNC(=O)C(c1ccccc1F)N(C(=O)C(=O)NC1CCCC1)C1CCCCC1 (stereo not given),-14,-6,0,0
CCOc1ccc2nc(NC(=O)CSc3ccccc3)sc2c1,5,57,-3,2
O=C(CSCc1cnn(-c2ccccc2)c1-n1cccc1)NCc1ccc2c(c1)OCO2,14,68,-6,11*
Nc1nc(Cl)cc(N2CCC(c3cc(-c4ccc(Cl)cc4)n[nH]3)CC2)n1,12,61,100*,2
COc1ccc(CN2CCCC(CNC(=O)c3ccc(F)cc3)C2)c(C)c1C (stereo not given),-4,6,80*,1
O=C(Nc1nc2c(s1)CCCC2)c1nn(Cc2ccccc2)c(=O)c2ccccc12,1,21,34,3
CCCOc1cccc(-c2nn(-c3ccccc3)cc2/C=C(\C#N)C(=O)NCCCn2ccnc2)c1,8,35,89*,-1
Cc1cccc2sc(NNC(=O)c3ccc(S(=O)(=O)N4CC(C)CC(C)C4)cc3)nc12 (stereo not given),-14,47,99*,4
CCc1cccc(C)c1NC(=S)N(CCN(C)C)C(C)c1ccco1 (stereo not given),/,-18,/,/
O=C(Cn1c(=O)n(CCCC(=O)NC2CCCC2)c(=O)c2ccccc21)NCCC1=CCCCC1,-9,64,-5,5
C/C(=N\NC(=O)COc1ccccc1-c1ccccc1)c1ccccn1,72*,37,100*,1
O=C(CSc1nccc(=O)[nH]1)Nc1cccc(S(=O)(=O)N2CCOCC2)c1,11,-22,-3,2
